This is part of a sample that, as a whole, favours compounds with a hit. Of some 83,000 tested, about 20% had one in any assay.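 Interpretation: 100, growth as untreated; towards 0, rising growth inhibition; 0, no net growth; 0 to -100, cell death. Compounds scoring below 10 were considered active.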 A number with no mark means an inactive call. Active and inactive are the calls of the source.
Legend:
Experiment in all cases: NCI-60 one-dose screen, 48 h (100 = growth as untreated, 0 = no growth, -100 = all killed)
HCT-15 colon = details: 10 µM unless noted
HT29 colon = details: 10 µM unless noted
SNB-75 CNS = details: 10 µM unless noted
SNB-19 CNS = details: 10 µM unless noted
U251 CNS = details: 10 µM unless noted
PC-3 prostate = details: 10 µM unless noted
SK-MEL-5 melanoma = details: 10 µM unless noted
UACC-62 melanoma = details: 10 µM unless noted
LOX IMVI melanoma = details: 10 µM
SK-MEL-28 melanoma = details: 10 µM unless noted
SK-MEL-2 melanoma = details: 10 µM unless noted
EKVX NSCLC = details: 10 µM unless noted
SN12C renal = details: 10 µM unless noted
UO-31 renal = details: 10 µM unless noted
TK-10 renal = details: 10 µM unless noted
ACHN renal = details: 10 µM unless noted
CAKI-1 renal = details: 10 µM unless noted
A498 renal = details: 10 µM unless noted
CCRF-CEM leukemia = details: 10 µM unless noted
MOLT-4 leukemia = details: 10 µM unless noted

| SMILES | growth (HCT-15 colon) | growth (HT29 colon) | growth (SNB-75 CNS) | growth (SNB-19 CNS) | growth (U251 CNS) | growth (PC-3 prostate) | growth (SK-MEL-5 melanoma) | growth (UACC-62 melanoma) | growth (LOX IMVI melanoma) | growth (SK-MEL-28 melanoma) | growth (SK-MEL-2 melanoma) | growth (EKVX NSCLC) | growth (SN12C renal) | growth (UO-31 renal) | growth (TK-10 renal) | growth (ACHN renal) | growth (CAKI-1 renal) | growth (A498 renal) | growth (CCRF-CEM leukemia) | growth (MOLT-4 leukemia) |
| --- | --- | --- | --- | --- | --- | --- | --- | --- | --- | --- | --- | --- | --- | --- | --- | --- | --- | --- | --- | --- |
| COc1cc2oc(-c3cccc(C(=O)Nc4ccc(Cl)cc4)c3)cc(=O)c2c(OCC(=O)N[C@@H](Cc2ccccc2)C(=O)O)c1OC | 112% | 112% | 112% | 98.2% | 109% | 97.5% | 96.1% | 97.8% | 83.4% | 95.5% | 116% | 107% | 105% | 90.8% | 134% | 97.2% | 91.2% | 102% | 98.9% | 110% |
| O=C(CN1C(=O)/C(=C/c2ccccc2F)SC1=S)N1CCOCC1 | 29.4% | 87.1% | 106% | 91% | 91.8% | 95.1% | 93.9% | 76.2% | 38% | 86.4% | 99.1% | 95.9% | 72.6% | 58.5% | 97.8% | 50.3% | 85.5% | 129% | 41.9% | – |
| COc1ccc2[nH]cc(-c3nnc(N)nc3-c3cn(C)c4ncc(Br)cc34)c2c1 | 68.5% | 82.6% | 31.7% | 69.6% | 75.1% | 72.9% | 85.7% | 68.5% | 71.9% | 54% | 61.1% | 88.7% | 60.2% | 49.4% | 46.3% | 50.8% | 43.9% | 45.5% | 66.8% | – |
| C#CCOc1cc(N(CC)CC)ccc1C(C(=O)NC(C)(C)C)N(C(=O)C1CCc2cc(F)ccc2O1)c1ccc(F)c(Cl)c1 (configuration not stated) | 51.1% | 79% | 59% | 60.5% | 45.1% | 25.7% | 61.1% | 45.8% | 52.9% | 75.5% | -6.45% (active) | 54.4% | 55.8% | 47.2% | 85.2% | 61.6% | 41.1% | 73% | 52.8% | 21.2% |
| CCOC(=O)C1=C(N)N(c2ccccc2)C2=C(C(=O)CC(C)(C)C2)C1c1ccc(N2CCOCC2)cc1 (configuration not stated) | 97.8% | 112% | 91.4% | 92.9% | 98.7% | 94.6% | 98.7% | 83% | 93.2% | 107% | 97.4% | 95.4% | 95.7% | 90.3% | 108% | 96.7% | 82.1% | 110% | 105% | 99.2% |
| Cc1ccc(C2=NN(c3nc(-c4cc5ccccc5oc4=O)cs3)C(c3ccc(C)cc3)C2)cc1 (configuration not stated) | 91.7% | 124% | 96.2% | 94.7% | 99.9% | 99.9% | 101% | 91.2% | 91.2% | 123% | 104% | 93.6% | 104% | 68% | 163% | 102% | 88.2% | 127% | 101% | – |
| C#CCOc1ccc(/C=N/Nc2nc(-c3ccc(F)cc3)cs2)cc1OC | 41.2% | 78.8% | 81.8% | 77.5% | 89.4% | 24.2% | 3.86% (active) | 46.7% | 62.4% | 76.5% | 60.8% | 62.5% | 68.9% | 48.4% | 156% | 64.5% | 56.2% | 80.7% | 26.3% | 12.1% |
| O=c1oc2ccccc2cc1-c1csc(N=Nc2c(O)[nH]c3ccc(Cl)cc23)n1 | 98.8% | 107% | 98.1% | 89.7% | 101% | 108% | 98.7% | 92% | 100% | 109% | 112% | 100% | 97.9% | 97.7% | 109% | 110% | 106% | 98.6% | 103% | 109% |
| CCN(CC)c1ccc(/C=N/Nc2nc(-c3ccc(Br)cc3)cs2)c(O)c1 | 11.5% | 56.3% | 77.4% | 107% | 81.7% | 85.2% | 77.2% | 77.4% | -57.5% (active) | 86.2% | 94.6% | 90.9% | 23.1% | 65.4% | 96.5% | 76.1% | 55.1% | 102% | 1.36% (active) | 12.3% |
| Cn1cc(-c2cc(N)n3nc(-c4cn(C)c5ccccc45)cc3n2)c2cc(Br)ccc21 | -79.1% (active) | -65.1% (active) | -35.7% (active) | 7.16% (active) | -72% (active) | -34% (active) | -63.5% (active) | -59.7% (active) | -85.3% (active) | -86.4% (active) | -84.5% (active) | -22.1% (active) | -43.9% (active) | -84.2% (active) | -27.8% (active) | -31.7% (active) | -75.3% (active) | -26.3% (active) | -4.52% (active) | -0.0957% (active) |
| Cn1cc(-c2cc3nc(-c4c[nH]c5ccc(Cl)cc45)cc(N)n3n2)c2ccccc21 | -86.2% (active) | -80.7% (active) | -67.5% (active) | -72.3% (active) | -83% (active) | -80.9% (active) | -84.8% (active) | -70.9% (active) | -80.7% (active) | -97.4% (active) | -89.8% (active) | -88.6% (active) | -65.9% (active) | -98.6% (active) | -92.1% (active) | -100% (active) | -94.6% (active) | -62.7% (active) | -21.5% (active) | -36.1% (active) |
| N=C1N=C(SCc2nc3ccccc3[nH]2)NC(=O)/C1=C/c1ccc(Cl)cc1 | 103% | 108% | 106% | 105% | 105% | 107% | 98.3% | 90.3% | 91.3% | 110% | 105% | 106% | 98.6% | 70.5% | 143% | 99.6% | 85.9% | 122% | 100% | 99.5% |
| CN(C)c1nc(NCCNS(=O)(=O)c2ccc(C3=Nc4c(N)nc(N)nc4NC(c4ccccc4)C3)cc2)nc(Nc2ccc(F)cc2)n1 (configuration not stated) | 37.4% | 18.3% | 62.5% | 56.6% | 36.4% | 26.5% | 33.7% | 55.9% | 3.29% (active) | 60.2% | 68.6% | 51.4% | 37.8% | 69% | 65% | 76.3% | 61.2% | 57.3% | 22.2% | 2.62% (active) |
| CCN(CC)c1ccc(/C=N/Nc2nc(-c3ccc(C)cc3)cs2)c(O)c1 | 67.2% | 83.5% | 92.1% | 89.6% | 90% | 70.5% | 79.7% | 80.6% | 88.2% | 95% | 79.7% | 79.2% | 99.7% | 83.2% | 86.9% | 96.3% | 78% | 105% | 88.2% | 80% |
| COc1ccc(NC(=O)Nc2ccc(OCc3ccc(F)cc3)cc2)cc1 | 91.1% | 92.3% | 63.6% | 46.9% | 34.8% | 79.7% | 76.6% | 82.6% | 26.6% | 75.5% | 96.8% | 74.2% | 55.7% | 26.3% | 82.4% | 42.2% | 66.6% | 80.3% | 83.7% | 94.8% |
